39 molecules from PubChem BioAssay (NCI) can be followed below.

A short description of test [1]: NCI Yeast Anticancer Drug Screen. Data for the rad50 strain (AID 155).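 Also: 0% = growth of vehicle-only cultures of the same strain.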 As to conditions: S. cerevisiae rad50 strain growth inhibition, stronger effect = higher value; at 50.0 µM unless noted. The method, boiled down: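 Growth of the mutant yeast was measured after compound exposure and referenced to vehicle-treated cultures.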
Test [2] in a line: NCI Yeast Anticancer Drug Screen. Data for the mec2-1 strain (AID 157). As to conditions: S. cerevisiae mec2-1 strain, stronger effect = higher value; at 50.0 µM unless noted. The method, boiled down: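 Test agents were screened against the mec2-1 yeast strain, with defined DNA repair or cell cycle alteration. Growth was scored as inhibition against vehicle-only controls.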
The nature of test [3]: NCI Yeast Anticancer Drug Screen. Data for the sgs1 mgt1 strain (AID 161).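 Also: 0% = growth of cultures given vehicle only.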 As to conditions: S. cerevisiae sgs1 mgt1 strain, stronger effect = higher value; at 50.0 µM unless noted. The method in brief: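 Read-out: growth inhibition vs vehicle controls. Cells: mutant yeast strain deficient in DNA damage repair.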
Test [4] is described as follows: NCI Yeast Anticancer Drug Screen. Data for the cln2 rad14 strain (AID 165).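 Also: 0% = growth equal to vehicle treated cultures.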 The note with it: S. cerevisiae cln2 rad14 strain, stronger effect = higher value; at 50.0 µM unless noted. The method, boiled down: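 Growth of compound-exposed yeast (cln2 rad14 genotype) measured and expressed as inhibition relative to vehicle.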
Test [5] in a line: NCI Yeast Anticancer Drug Screen. Data for the bub3 strain (AID 167). As to conditions: S. cerevisiae bub3 mutant strain, stronger effect = higher value; at 50.0 µM unless noted. The method in brief: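 Whole-cell yeast assay. The mutant strain was incubated with compounds, and growth inhibition was determined by comparison with vehicle-treated cells.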
Test [6] in a line: NCI Yeast Anticancer Drug Screen. Data for the mlh1 rad18 strain (AID 175). The note with it: S. cerevisiae mlh1 rad18 strain growth inhibition, stronger effect = higher value; at 50.0 µM unless noted. The method in brief:
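In this whole-cell yeast screen, a strain with altered DNA damage repair is challenged with compound, and its growth is measured against matched vehicle-treated controls.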

Where “and” joins values, the source holds several entries; their conditions need not be identical. Equal entries are not always repeated. Compounds without any hit were thinned out: in the full panel of roughly 79,000, 15% have a hit. A number with no mark means an inactive call. Calls of active or inactive are those of the source. Rule as the data show it: active = growth inhibition above about 70%; inactive = the rest.

With `C[Si](C)(C)Cn1cccc1`, the growth inhibition in test [1] was -7.5%; in test [2], 8.9%; in test [3], 5%; in test [4] it was -37.6%; in test [5], -1.15%; in test [6] it was -8.85%.

For `COc1ccc(OC)c(N)c1`, the growth inhibition in test [1] was -4.3%; in test [2], -8.4%; in test [3] it was -7.55%; in test [4] it was 16.4%; in test [5], 3.6%; in test [6] it was -22.9%.

Turning to `CCCN(CCC)C(=O)c1ccccc1C`, the growth inhibition in test [1] was 9.5%; in test [2], -2%; in test [3], 6.65%; in test [4], -14.1%; in test [5], 18.4%; in test [6], 2.9%.

For `CC12CCC(=O)C=C1CCCC2=O` (centres undefined), the growth inhibition is -7.6% in test [1]; -12.3% in test [2]; -11.6% in test [3]; -14.7% in test [4]; -7.75% in test [5]; -3.4% in test [6].

Regarding `COc1ccc(O)c2c1C(=O)CCCC2=O`, the growth inhibition in test [1] is 3.65%; in test [2], -0.75%; in test [3], 6.35%; in test [4] it was -4.6%; in test [5], 4.05%; in test [6] it was 0.7%.

Regarding `O=c1cc(-c2ccccc2)[nH]c2c(F)ccc(F)c12`, the growth inhibition in test [1] was -27.4%; in test [2] it was -46.5%; in test [3], -34.5%; in test [4], 11.3%; in test [5], -34.9%; in test [6] it was -18.9%.

With `CCN1c2ccccc2CC(CCCN(C)C)(C(N)=O)c2ccccc21` (centres undefined), the growth inhibition in test [1] was 3.8%; in test [2], 12.3%; in test [3], 18.2%; in test [4] it was 9.45%; in test [5] it was -1.85%; in test [6], -8.25%.

With `COc1ccc(OC)c2[nH]c(Sc3c([N+](=O)[O-])ncn3C)nc12`, the growth inhibition in test [1] is -5.95%; in test [2], -13.9%; in test [3] it was -15.4%; in test [4] it was 8.55%; in test [5] it was -15.2%; in test [6], -7.7%.

In the case of `O=P(O)(O)OCC1OC(n2cnc3c(=S)nc[nH]c32)C(O)C1O` (centres undefined), the growth inhibition was -17.4% in test [1]; 3.95% in test [2]; -14.1% in test [3]; 3.9% in test [4]; -7.7% in test [5]; -3.55% in test [6].

Turning to `CCCC(C)C(=O)OC(CC)CC` (centres undefined), the growth inhibition in test [1] was 31.4%; in test [2], 1.55%; in test [3], 13.1%; in test [4] it was -18.2%; in test [5] it was 5.65%; in test [6], 11.4%.

Turning to `COC(=O)C1(c2ccccc2)N=C(c2ccc(C)cc2)ON1c1ccccc1` (centres undefined), the growth inhibition was -5.95% in test [1]; 7.05% in test [2]; -7.85% in test [3]; 12.7% in test [4]; -1% in test [5]; 10.1% in test [6].

Regarding `O=C(Nc1ccc(S(=O)(=O)Nc2nccs2)cc1)c1ccncc1`, the growth inhibition in test [1] was -0.05%; in test [2], -11.3%; in test [3], 22.3%; in test [4], 19.1%; in test [5], 28.3%; in test [6] it was 12%.

As for `CC1C=NNC1=O` (centres undefined), the growth inhibition in test [1] was 19.9%; in test [2] it was -30.8%; in test [3], 23.5%; in test [4], 3.4%; in test [5] it was -0.05%; in test [6] it was 4.5%.

For the molecule `COc1ccc(C(=[N+]=[N-])c2ccc(OC)cc2)cc1`, the growth inhibition is -4.65% in test [1]; -6.85% in test [2]; 7.35% in test [3]; -48.2% in test [4]; -10.1% in test [5]; 4.75% in test [6].

Consider `COc1ccc(-c2cc(=O)c3c(O)c(O)c(OC)cc3o2)cc1O`, for which the growth inhibition in test [1] was -5.15%; in test [2], -28.6%; in test [3], -55.9%; in test [4], -8.4%; in test [5], -2.6%; in test [6], -18.3%.

Take `O=C(C#Cc1ccccc1)Nc1ccccc1CC(c1c[nH]c2ccccc12)c1c[nH]c2ccccc12`: the growth inhibition is 0.75% in test [1]; -2.25% in test [2]; 1.55% in test [3]; 5.4% in test [4]; 8.85% in test [5]; -7.65% in test [6].

On to `O=C1c2ccccc2C(=O)N1CN1C(=O)c2ccccc2S1(=O)=O`, for which the growth inhibition in test [1] is 24.1%; in test [2], 15.6%; in test [3], 29.4%; in test [4] it was 24.2%; in test [5], 19.4%; in test [6] it was 34.9%.

Turning to `O=C(NCCCN1CCN(CCCNC(=O)Nc2ccc(N=Nc3ccccc3)cc2)CC1)Nc1ccc(N=Nc2ccccc2)cc1`, the growth inhibition was -0.95% in test [1]; 16.3% in test [2]; 0.65% in test [3]; -3.3% in test [4]; -1.8% in test [5]; 14.6% in test [6].

Take `FC(F)(F)c1ccc2nc(NCc3ccccc3)c(-c3ccccc3)nc2c1`: the growth inhibition is 3.85% in test [1]; 15.6% in test [2]; 24.6% in test [3]; -6.25% in test [4]; 26.9% in test [5]; 35.8% in test [6].

Regarding `Cc1ccc(S(=O)(=O)OC2C(OCc3ccccc3)OC(CO)C2O)cc1` (centres undefined), the growth inhibition in test [1] was -6%; in test [2], 6.65%; in test [3], -9.2%; in test [4], 15.3%; in test [5], -0.6%; in test [6], -9.15%.

Regarding `COc1ccc(-n2cnc3c2NC(C)(C)N=C3C(N)=O)c(OC)c1`, the growth inhibition is -17.8% in test [1]; -30.1% in test [2]; -36.1% in test [3]; 24.9% in test [4]; -10.2% in test [5]; -23.2% in test [6].

As for `COc1ccc(/C=C2\N=C3N(Cc4ccccc4)C=C(N)N3C2=O)cc1`, the growth inhibition in test [1] is 2.65%; in test [2], -6.1%; in test [3], 15.8%; in test [4], -6.55%; in test [5], 17.8%; in test [6], 9.75%.

On to `O=C(CC(=O)c1ccc(OC(=O)c2ccccc2)cc1O)c1ccccc1`, for which the growth inhibition in test [1] was -12.7%; in test [2], -4.95%; in test [3] it was -2.8%; in test [4], -16.1%; in test [5] it was 8%; in test [6] it was -27.6%.

On to `CN(C)C(=NN=C(N(C)C)N(C)C)N(C)C`, for which the growth inhibition in test [1] was 12.2%; in test [2], -4.2%; in test [3], 0.05%; in test [4], -39%; in test [5] it was -5.85%; in test [6], 1.5%.

Turning to `CC(C#N)C(=O)O` (centres undefined), the growth inhibition in test [1] was -3.55%; in test [2], -5.85%; in test [3], -15.7%; in test [4], -8.15%; in test [5], -8.15%; in test [6], -18.5%.

Turning to `Cc1cc(N(CCCCl)CCCCl)ccc1C=Nc1cc(Cl)c(O)c(Cl)c1`, the growth inhibition is 71.8% (active) in test [1]; 6.15% in test [2]; 84.8% (active) in test [3]; -13.9% in test [4]; 53% in test [5]; 57.2% in test [6].

As to `OC1CSc2nc3ccccc3n2C1` (centres undefined), the growth inhibition in test [1] was 17.6%; in test [2], 9.25%; in test [3], 12.3%; in test [4], 9.7%; in test [5] it was 20.8%; in test [6], 38.9%.

`O=c1n(-c2ccccc2)c(=O)n(-c2ccccc2)c(=O)n1-c1ccccc1`: the growth inhibition in test [1] is -2.2%; in test [2], -13.2%; in test [3], -17.1%; in test [4], 5%; in test [5] it was 7.45%; in test [6] it was -14.7%.

Regarding `COc1ccc(COC(=O)Nc2ccccc2F)c(OC)c1OC`, the growth inhibition in test [1] was 3.15%; in test [2] it was -9.55%; in test [3] it was 30.7%; in test [4] it was -3.55%; in test [5], 26.6%; in test [6], 16.7%.

On to `O=C(O)C1CC(=O)N(Cc2ccccc2)C1` (centres undefined), for which the growth inhibition is 32.8% in test [1]; 33.3% in test [2]; 34.6% in test [3]; 6.45% in test [4]; 26.7% in test [5]; 34% in test [6].

Turning to `O=C(NO)Nc1ccccc1Cl`, the growth inhibition is 6.45% in test [1]; 9.45% in test [2]; 10.5% in test [3]; -1.65% in test [4]; -4.25% in test [5]; 8.9% in test [6].

With `O=c1[nH]cnc2c1ncn2C1OC(CO)C(O)C1O` (centres undefined), the growth inhibition in test [1] was 8% and -14.7%; in test [2], 8.25% and -20.1%; in test [3] it was 0.45% and 12.8%; in test [4], -117% and 5%; in test [5], 15.4% and 21.7%; in test [6], 5.85% and 5.3%.

Turning to `O=C1c2c(ccc3c2CCCC3)CC1Cc1ccc2c(c1)CCCC2` (centres undefined), the growth inhibition was -22% in test [1]; -15.2% in test [2]; -18.8% in test [3]; -25.1% in test [4]; -17.4% in test [5]; -37.7% in test [6].

For `COC1OC(C)C(OC(=O)c2ccccc2)C(OC(=O)c2ccccc2)C1OC(=O)c1ccccc1` (centres undefined), the growth inhibition is 16.2% in test [1]; -3.45% in test [2]; 3.75% in test [3]; -23.6% in test [4]; 1.95% in test [5]; 12.7% in test [6].

Regarding `CCOC(=S)SCC(=O)CSC(=S)OCC`, the growth inhibition was 73.8% (active) in test [1]; 12.1% in test [2]; 21.7% in test [3]; 9.7% in test [4]; 50.2% in test [5]; 2.15% in test [6].

For the molecule `Cc1ccc(O)cc1N(C)C`, the growth inhibition in test [1] was -18.4%; in test [2] it was -3.95%; in test [3], -12.7%; in test [4], -35%; in test [5], -6.25%; in test [6] it was -3.65%.

Regarding `OC1(C#CC#CC2(O)CCCCC2)CCCCC1`, the growth inhibition in test [1] was 12.9%; in test [2] it was 15.7%; in test [3], 0.2%; in test [4] it was 10.1%; in test [5], 3.4%; in test [6], 4.2%.

For `O=C1NC(N/N=C\C(O)C(O)C(O)CO)=N/C1=C/c1ccc(Cl)cc1` (centres undefined), the growth inhibition in test [1] is 43.2% and 45.5%; in test [2] it was 37% and 43%; in test [3], 44.8% and 35.1%; in test [4] it was 36.8% and 26.8%; in test [5] it was 38.1% and 43%; in test [6] it was 14.8% and 38.6%.

Consider `CN(Cc1ccccc1Cl)C(=O)Nc1cccc(Cl)c1`, for which the growth inhibition was 61.5% in test [1]; 78% (active) in test [2]; 80.7% (active) in test [3]; 80% (active) in test [4]; 86.7% (active) in test [5]; 90.2% (active) in test [6].
